As usually defined, the AC50 is the midpoint of the concentration-response curve, whichever way the signal moves.

Several values for one entry are separate records, joined by “and”; a condition that tells them apart may be missing. Identical values can stand only once. Results filed as inconclusive are left out. More than one record can exist for a structure, and the calls need not agree. Activity calls are given as the source filed them. How the source made its calls: active means hit-call score of the fitted dose curve at least 0.9, where 1 is the maximum; inconclusive means response in the unintended direction; inactive means score below 0.9.

These results are taken from PubChem BioAssay (EPA / NIEHS).

Test [1] concerns the target chicken Estrogen Receptor (ERa), ESR1 (gene 396099) (UniProt P06212). In words: ATG_chERa_XSP2: Attagene TRANS-FACTORIAL Multi-Species (XSP2) HepG2 Assay for chicken Estrogen Receptor (ERa) (AID 2283817).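 Further: actives raise reporter signal above DMSO so AC50 reflects ER activation.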 In outline: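 HepG2 cells transiently transfected with multiplexed GAL4-UAS reporter units expressing chimeric chicken ERa-Gal4; 24 h compound exposure. Reporter mRNA measured by RT-PCR with 6-FAM labelling, HpaI digestion and capillary electrophoresis; gain-of-signal fitted versus DMSO.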

The subject of test [2] is zebrafish Estrogen Receptor (ER2a), gene 317734. Nature of the test: ATG_zfER2a_XSP2: Attagene TRANS-FACTORIAL Multi-Species (XSP2) HepG2 Assay for zebrafish Estrogen Receptor (ER2a) (AID 2283818).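 Further: hits raise reporter mRNA so AC50 reflects activation of zebrafish ER2a.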 In outline: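 HepG2 cells transiently transfected with GAL4-UAS reporter units and chimeric zebrafish ER2a-Gal4, exposed 24 h; medium contains 3 nM 6-alpha-fluorotestosterone and 1.5 nM norgestrel. Reporter mRNA quantified by RT-PCR, HpaI digestion, capillary electrophoresis; gain versus DMSO.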

In test [3] the test system is chicken Androgen Receptor (AR), gene 422165. In words: ATG_chAR_XSP2: Attagene TRANS-FACTORIAL Multi-Species (XSP2) HepG2 Assay for chicken Androgen Receptor (AR) (AID 2283819).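 Further: hits raise reporter mRNA above DMSO so potency is for activation.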 On the procedure:
(§1) ATG_XSP2_multi-species_TRANS is a cell-based, multiplexed assay created by modifying the existing Attagene TRANS-FACTORIAL system to include a panel of nuclear receptors from some or all the following species: human (Homo sapiens), mouse (Mus musculus), frog (Xenopus laevis), zebrafish (Danio rerio), chicken (Gallus gallus), and turtle (Chrysemys picta). The ECOTOX-FACTORIAL format uses HepG2, a human liver cell line, with measurements taken at 24 hours after chemical dosing in a 24-well plate. Xsp2 included 3 nM 6-alpha-fluorotestosterone and 1.5 nM norgestrel to stimulate the androgen receptor.ATG_chAR_XSP2 is one of 29 assay components measured or calculated from the ATG_XSP2_multi-species_TRANS assay. It is designed to make measurements of mRNA induction, a form of inducible reporter, as detected with fluorescence intensity signals by Reverse transcription polymerase chain reaction (RT-PCR) and Capillary electrophoresis technology.The assay endpoint ATG_chAR_XSP2 was analyzed in the positive analysis fitting direction relative to DMSO as the negative control and baseline of activity. Using a type of inducible reporter, measures of mRNA for gain-of-signal activity can be used to understand the reporter gene at the transcription factor-level as they relate to the gene AR. Furthermore, this assay endpoint can be referred to as a primary readout, because this assay has produced multiple assay endpoints where this one serves a reporter gene function. To generalize the intended target to other relatable targets, this assay endpoint is annotated to the nuclear receptor intended target family, where the subfamily is steroidal.
Human liver HepG2 cells are transiently transfected with multiple reporter transcription units (MRTUs) in 6-well plates using FuGene 6 reagent (Roche; 3 ml FuGene/1 mg DNA). The MRTU constructs are regulated by a cis-regulating element (promoter). […] A major difference between the CIS and TRANS system is that in CIS activities of endogenous TFs are measured, whereas the TRANS assay evaluates changes in activities of exogenous, chimeric NR-Gal4 proteins. […] At the end of 24 hour incubation, total RNA was isolated using TriZol reagent (Invitrogen). The isolated RNA is then reverse-transcribed using oligo(dT) primer and Mo-MLV reverse transcriptase (Invitrogen) with DNAse I (Ambion) treatment for 30 min. The one-tenth of the produced cDNA was amplified by PCR using Taq DNA polymerase (Invitrogen) and two reporter sequence-specific primers. The PCR products were fluorescently labeled by primer extension with 6-arboxyfluorescein (6-FAM) 5'-labeled reporter sequence-specific primer (2 min at 95 C, 20 s at 68 C and 10 min at 72 C) and these products were digested with 5U of HpaI (New England Biolabs) for 2h at 37 C. The fragments were purified using Qiaquick PCR columns (Qiagen), analyzed on an ABI 3130xL genetic analyzer (Applied Biosystems) with peak positions identified by using a set of X-rhodamine (ROX)-labeled MapMarker1000 molecular weight standards (BioVentures). The raw capillary electrophoresis data was processed using Attagraph software (Attagene).

Test [4] deals with frog Estrogen Receptor (ER), gene 398734. In words: ATG_frER1_XSP2: Attagene TRANS-FACTORIAL Multi-Species (XSP2) HepG2 Assay for frog Estrogen Receptor (ER) (AID 2283821).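 Further: hits raise reporter mRNA above DMSO baseline so potency means agonist or activator.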 In outline: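 HepG2, transient MRTU transfection, chimeric NR-GAL4/UAS reporters; 24 h compound exposure, 24-well. Readout: reporter mRNA via RT-PCR + capillary electrophoresis, fluorescence. Positive fit vs DMSO baseline.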

In test [5] the test system is zebrafish Estrogen Receptor (ER2b), gene 317733. In words: ATG_zfER2b_XSP2: Attagene TRANS-FACTORIAL Multi-Species (XSP2) HepG2 Assay for zebrafish Estrogen Receptor (ER2b) (AID 2283823).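 Further: fitted upward as reporter gain over DMSO so potency reflects activation.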 In outline: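 Transcriptional induction measured as reporter mRNA (RT-PCR, fluorescent capillary electrophoresis) in transiently transfected HepG2 cells after 24 h dosing; DMSO served as negative control and baseline.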

In test [6] the test system is zebrafish Androgen Receptor (AR), gene 100005148. In words: ATG_zfAR_XSP2: Attagene TRANS-FACTORIAL Multi-Species (XSP2) HepG2 Assay for zebrafish Androgen Receptor (AR) (AID 2283825).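 Further: hits raise reporter mRNA above DMSO so AC50 reflects agonist-type gain.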 In outline: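 Zebrafish AR–GAL4 chimera transiently expressed with GAL4-UAS reporter in HepG2 cells, co-stimulated with 3 nM 6-alpha-fluorotestosterone and 1.5 nM norgestrel; 24 h dosing, reporter mRNA read by RT-PCR/capillary electrophoresis versus DMSO.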

Test [7] deals with zebrafish Estrogen Receptor (ER1), esr1 (gene 259252) (UniProt P57717). Nature of the test: ATG_zfER1_XSP2: Attagene TRANS-FACTORIAL Multi-Species (XSP2) HepG2 Assay for zebrafish Estrogen Receptor (ER1) (AID 2283816). In outline:
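HepG2 cells transiently transfected with a GAL4-UAS reporter and a chimeric zebrafish ER1-Gal4 construct, dosed 24 h. Reporter mRNA quantified by RT-PCR, labelling, HpaI digestion and capillary electrophoresis, relative to DMSO.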

Test [8] in a line: ATG_M_19_XSP2: Attagene TRANS-FACTORIAL Multi-Species (XSP2) HepG2 Assay for M32 Transcription Factor (Internal Marker) (AID 2283822). In outline:
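Internal background marker in a multi-species nuclear receptor TRANS panel: transfected HepG2 cells exposed 24 h, with 3 nM 6-alpha-fluorotestosterone and 1.5 nM norgestrel present. Readout is RT-PCR of reporter transcripts resolved by capillary electrophoresis, gain-of-signal versus DMSO.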

For test [9], the target named is human Androgen Receptor (AR), AR (gene 367) (UniProt P10275). Nature of the test: ATG_hAR_XSP2: Attagene TRANS-FACTORIAL Multi-Species (XSP2) HepG2 Assay for human Androgen Receptor (AR) (AID 2283820). The method, then:
as §1, with “receptor.ATG_hAR_XSP2” for “receptor.ATG_chAR_XSP2”, “ATG_hAR_XSP2” for “ATG_chAR_XSP2”, “Using a type of inducible reporter, measures of mRNA for gain-of-signal activity can be used to understand the reporter gene at the transcription factor-level as they relate to the gene AR.” left out, “To generalize the intended target to other relatable targets, this assay endpoint is annotated to the nuclear receptor intended target family, where the subfamily is steroidal.” left out

For test [10], the system named is frog Androgen Receptor (AR), gene 399456. In words: ATG_frAR_XSP2: Attagene TRANS-FACTORIAL Multi-Species (XSP2) HepG2 Assay for frog Androgen Receptor (AR) (AID 2283824).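 Further: actives raise reporter signal above DMSO so AC50 reflects agonist-like induction.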 In outline: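 HepG2 cells transiently transfected with GAL4-UAS reporter units and frog (Xenopus laevis) AR-Gal4 chimera; reporter mRNA measured 24 h after dosing by RT-PCR and capillary electrophoresis. Gain of signal fitted relative to DMSO baseline.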

zebrafish Estrogen Receptor (ER1), esr1 (gene 259252), sequence (P57717 whole entry, looked up, the tested form may be a part): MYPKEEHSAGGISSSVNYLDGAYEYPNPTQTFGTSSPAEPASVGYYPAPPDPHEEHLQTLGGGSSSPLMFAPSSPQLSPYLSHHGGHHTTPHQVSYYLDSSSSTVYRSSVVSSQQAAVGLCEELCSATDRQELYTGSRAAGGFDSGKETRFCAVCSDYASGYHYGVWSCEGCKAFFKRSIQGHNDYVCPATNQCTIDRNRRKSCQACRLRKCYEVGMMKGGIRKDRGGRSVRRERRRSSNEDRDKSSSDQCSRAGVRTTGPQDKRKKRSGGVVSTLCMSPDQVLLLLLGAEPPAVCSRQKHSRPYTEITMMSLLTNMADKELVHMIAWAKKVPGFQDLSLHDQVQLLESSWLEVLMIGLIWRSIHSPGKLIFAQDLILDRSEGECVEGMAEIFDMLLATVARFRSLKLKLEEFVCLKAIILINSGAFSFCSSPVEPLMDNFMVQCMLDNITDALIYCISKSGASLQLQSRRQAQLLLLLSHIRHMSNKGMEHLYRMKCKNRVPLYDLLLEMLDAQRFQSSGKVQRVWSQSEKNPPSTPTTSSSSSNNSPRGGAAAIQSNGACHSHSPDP
chicken Estrogen Receptor (ERa), ESR1 (gene 396099), sequence (P06212 whole entry, looked up, the tested form may be a part): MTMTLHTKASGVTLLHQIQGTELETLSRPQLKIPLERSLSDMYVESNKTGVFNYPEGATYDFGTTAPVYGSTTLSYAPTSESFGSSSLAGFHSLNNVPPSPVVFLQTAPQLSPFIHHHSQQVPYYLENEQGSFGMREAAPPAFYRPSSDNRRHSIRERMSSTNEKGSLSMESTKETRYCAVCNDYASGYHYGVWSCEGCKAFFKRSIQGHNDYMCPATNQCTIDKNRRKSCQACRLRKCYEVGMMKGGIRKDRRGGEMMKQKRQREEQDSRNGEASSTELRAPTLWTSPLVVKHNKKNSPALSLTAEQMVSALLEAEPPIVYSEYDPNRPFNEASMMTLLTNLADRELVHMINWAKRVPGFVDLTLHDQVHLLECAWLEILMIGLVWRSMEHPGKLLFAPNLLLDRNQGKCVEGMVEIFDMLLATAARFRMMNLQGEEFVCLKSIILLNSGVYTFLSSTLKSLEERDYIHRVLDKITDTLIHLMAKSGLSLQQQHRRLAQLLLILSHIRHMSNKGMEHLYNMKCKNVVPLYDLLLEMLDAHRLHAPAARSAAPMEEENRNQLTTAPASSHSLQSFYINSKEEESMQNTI
human Androgen Receptor (AR), AR (gene 367), sequence (P10275 whole entry, looked up): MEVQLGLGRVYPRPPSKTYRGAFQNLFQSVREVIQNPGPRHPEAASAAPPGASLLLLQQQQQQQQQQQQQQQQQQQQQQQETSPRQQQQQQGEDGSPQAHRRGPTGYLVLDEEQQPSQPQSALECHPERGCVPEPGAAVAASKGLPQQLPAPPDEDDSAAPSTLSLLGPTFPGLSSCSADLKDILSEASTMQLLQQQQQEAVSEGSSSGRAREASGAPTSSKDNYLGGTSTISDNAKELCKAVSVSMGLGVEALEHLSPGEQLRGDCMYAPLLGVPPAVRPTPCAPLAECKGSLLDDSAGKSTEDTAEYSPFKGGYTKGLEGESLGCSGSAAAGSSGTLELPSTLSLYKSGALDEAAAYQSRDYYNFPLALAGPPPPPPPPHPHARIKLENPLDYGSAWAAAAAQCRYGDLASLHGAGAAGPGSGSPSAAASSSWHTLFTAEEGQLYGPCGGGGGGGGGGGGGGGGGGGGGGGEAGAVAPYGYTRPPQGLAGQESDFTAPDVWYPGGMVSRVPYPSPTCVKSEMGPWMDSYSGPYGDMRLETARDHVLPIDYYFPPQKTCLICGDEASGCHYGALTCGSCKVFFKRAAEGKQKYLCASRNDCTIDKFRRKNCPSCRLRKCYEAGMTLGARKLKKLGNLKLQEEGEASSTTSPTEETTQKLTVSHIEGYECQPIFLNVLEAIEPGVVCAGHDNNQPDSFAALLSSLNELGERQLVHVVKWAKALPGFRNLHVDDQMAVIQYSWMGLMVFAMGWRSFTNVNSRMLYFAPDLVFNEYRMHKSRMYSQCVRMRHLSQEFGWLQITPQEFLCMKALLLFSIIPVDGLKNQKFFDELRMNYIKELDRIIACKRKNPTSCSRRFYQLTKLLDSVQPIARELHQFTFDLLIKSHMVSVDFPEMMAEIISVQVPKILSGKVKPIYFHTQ

As to `CCCCC(CC)COC(=O)c1ccccc1C(=O)O` (stereo not given), the AC50 in [1] was 27.2 µM (active); in [4] it was 4.22 µM (active); in test [5], 48.9 µM (active). The result in [2], in test [3] and in test [6] was inactive.
For the compound `CC(C)CCCCCCc1ccc(O)cc1`, the AC50 is 5.75 µM (active) in [7], 0.829 µM (active) in [1], 0.75 µM (active) in [4] and 1.44 µM (active) in [5]. Further, in test [2], the compound was called inactive.
For the compound `Oc1ccc(C(c2ccc(O)cc2)C(Cl)(Cl)Cl)cc1`, the AC50 is 3.11 µM (active) in [7], 0.11 µM (active) in test [1], 0.271 µM (active) in test [2] and 0.524 µM (active) in test [5]. The result in [4] was inactive.
On to `CCCCC(CC)CN1C(=O)C2C3C=CC(C3)C2C1=O` (stereo not given), for which the result in test [7], in [1], in [2], in test [4] and in test [8] was inactive. Moreover, the AC50 in test [5] was 51.4 µM (active).
On to `C=CCOC(Cn1ccnc1)c1ccc(Cl)cc1Cl` (stereo not given), for which the outcome in test [7], in [1], in test [2], in [4] and in [5] was inactive.
Consider `CCN(Cc1c(F)cccc1Cl)c1c([N+](=O)[O-])cc(C(F)(F)F)cc1[N+](=O)[O-]`, for which the AC50 in test [7] is 6.69 µM (active); in test [1] it was 2.59 µM (active) and 795 nM (active); in test [5] it was 10.2 µM (active) and 4.04 µM (active). In addition, the compound was classed as inactive in test [7], in [3], in test [4] and in [8].
Regarding `CN(C)C(=O)Nc1ccc(Cl)c(Cl)c1`, the outcome in test [7], in [2] and in test [4] was inactive. For the same compound, the concentration at half-maximal activity (AC50) was 32.9 µM (active) and 10.6 µM (active) in test [1]; 24.9 µM (active) in [2]; 19.6 µM (active) in [4]; 130 µM (active) and 65.2 µM (active) in test [5].
`CC(=O)S[C@@H]1CC2=CC(=O)CC[C@]2(C)[C@H]2CC[C@@]3(C)[C@@H](CC[C@@]34CCC(=O)O4)[C@H]12`: the result in test [7], in test [1], in [2], in test [4] and in test [8] was inactive. Further, in [5], the AC50 is 74 µM (active).
For `CC1(C)C(C=C(Cl)Cl)C1C(=O)OCc1cccc(Oc2ccccc2)c1` (stereo not given), the AC50 in test [1] was 4.5 µM (active); in test [2], 18.6 µM (active); in [5], 100 µM (active). Besides, the compound was called inactive in test [3], in test [9], in test [4], in test [8] and in test [10].
Take `N[C@@H](Cc1cc(I)c(Oc2ccc(O)c(I)c2)c(I)c1)C(=O)O`: the AC50 in test [7] was 5.09 µM (active); in test [1], 4.3 µM (active); in test [2] it was 3.71 µM (active); in test [4], 3.68 µM (active); in test [5], 4.9 µM (active). In addition, the outcome in test [7], in [1], in test [2], in test [4], in test [5] and in test [6] was inactive.
With `CSC(=O)c1cccc2nnsc12`, the compound was classed as inactive in test [7], in test [1], in test [2], in test [3], in test [4] and in test [6]. Further, the AC50 in [5] is 152 µM (active) and 121 µM (active).
As to `C#C[C@]1(O)CC[C@H]2[C@@H]3CCC4=CC(=O)CC[C@@H]4[C@H]3CC[C@@]21CC`, the outcome in test [7], in test [1], in test [2], in test [4], in test [5] and in test [6] was inactive. Further, the AC50 in test [2] was 0.318 µM (active); in [4], 0.275 µM (active); in test [5], 0.651 µM (active); in [10], 0.208 µM (active).
For the compound `CC(C)(c1ccc(O)cc1)c1ccc(O)cc1`, the AC50 in test [7] is 2.53 µM (active); in test [1], 0.501 µM (active); in test [2], 2.65 µM (active); in [4] it was 2.64 µM (active); in test [5] it was 2.08 µM (active).
For `O=C(c1ccc(O)cc1O)c1ccc(O)cc1O`, the AC50 was 4.21 µM (active) in test [7]; 2.81 µM (active) in test [1]; 1.12 µM (active) in test [2]; 8.13 µM (active) in test [3]; 1.66 µM (active) in test [4]; 2.47 µM (active) in [5]. Also, the call in test [10] was inactive.
